From PubChem BioAssay (NCI) come the findings set out here.

The panel holds about 83,000 compounds, 20% with a hit somewhere; the sample as a whole holds those more often.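 Negative percent growth values reflect cell death: -40 means 40% of the cells present at the start died, and -100 means all died.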 A number with no mark means an inactive call. Calls of active or inactive are those of the source. The calls were made as follows: active = growth percent below 10; inactive = the rest.

Common to all, as to assay: NCI-60 one-dose screen, 48 h (100 = growth as untreated, 0 = no growth, -100 = all killed)
What all share (conditions): 10 µM unless noted

Test [1] deals with NCI-H23 lung.
The test system of test [2] is NCI-H226 lung.
For test [3], the system named is NCI-H322M lung.
The test system of test [4] is HOP-62 NSCLC.
The subject of test [5] is NCI-H460 lung.
Test [6] deals with NCI-H522 lung.
For test [7], the system named is A549/ATCC NSCLC.
Test [8] has as its system 786-0 renal.
Test [9] concerns COLO 205 colon.
In test [10] the test system is DU-145 prostate.
The subject of test [11] is K-562 leukemia.
Test [12] concerns MALME-3M melanoma.
The test system of test [13] is MDA-MB-231 breast.
In test [14] the test system is RXF 393 renal.
Test [15] has as its system SF-268 CNS.
The subject of test [16] is SF-295 CNS.
For test [17], the system named is SF-539 CNS.
Test [18] relates to UACC-257 melanoma.
For test [19], the system named is M14 melanoma.

Regarding `O=C1Nc2ccc(Cl)cc2/C1=C\c1c(-c2ccc(F)cc2)nc2ccccn12`, the growth was -20.1% (active) in [1]; -30.8% (active) in test [2]; 43.6% in test [3]; -10.3% (active) in test [4]; 6.88% (active) in test [5]; 11.4% in test [6]. The growth in test [7] is 23.7%; in test [8], 24.6%; in test [9], 45.7%; in test [10], -19% (active); in [11] it was -39.5% (active); in [12] it was 16.6%. Moreover, the growth in [13] is 45.9%; in test [14] it was -13.4% (active); in [15] it was 5.15% (active); in test [16], -41% (active); in [17] it was -31.2% (active); in test [18], 75.6%.
For the compound `COc1cc(-c2nn(C(=O)NCCN3CCN(C)CC3)cc2-c2ccncc2)ccc1Cl`, the growth is 90.5% in test [1]; 27.1% in test [2]; 106% in test [3]; 41.6% in test [4]; 93.5% in [5]; 75.3% in test [6]. Further, the growth is 57% in [7]; 59.3% in [8]; 50.9% in [9]; 87.2% in test [10]; 83.9% in test [11]; 77.8% in test [12]. Besides, the growth is 70.5% in test [13]; 42.3% in test [14]; 46.2% in test [15]; 88.2% in test [16]; 63.6% in test [17]; 86.2% in test [18]. In test [19], the growth is 68.9%.
With `C[N+](C)(C)CC(=O)N/N=C\c1ccco1`, the growth in test [1] was 99.6%; in test [2], 103%; in test [3], 105%; in test [4] it was 86.5%; in test [5], 108%; in test [6], 85.7%. In addition, the growth in test [7] is 98.1%; in test [8], 102%; in [9] it was 107%; in test [10], 104%; in test [11] it was 53.3%; in test [12] it was 100%. Also, the growth in test [13] is 118%; in test [14], 118%; in test [15] it was 105%; in test [16], 106%; in [17], 95.3%; in test [18] it was 106%.
With `Cc1cc(C#Cc2ccc(C(C)(C)C)cc2)ccc1-n1c(/C=C/c2c(Cl)cccc2Cl)nc2ccccc2c1=O`, the growth in test [1] is 97.9%; in test [2], 108%; in [3], 92.8%; in test [4] it was 104%; in test [5], 96.3%; in test [6], 105%. In addition, the growth in test [7] is 95.8%; in test [8], 109%; in test [9] it was 103%; in test [10], 110%; in test [11], 101%; in [12], 116%. For the same compound, the growth in test [13] was 122%; in [14], 127%; in test [15], 96.8%; in [16], 97.9%; in test [17], 106%; in test [18], 110%.
Regarding `CCCCOC(=O)c1cc(O)c(O)c(O)c1`, the growth in test [1] was 88.2%; in [2] it was 96.7%; in [3] it was 86.5%; in test [4], 76.2%; in test [5], 58.9%; in [6] it was -1.17% (active). For the same compound, the growth in [7] is 64.7%; in [8], 79.2%; in test [9], 101%; in [10], 74%; in test [11], 66.3%; in test [12], 122%. The growth in test [13] is 66.4%; in [14], 82%; in test [15] it was 53.5%; in test [16], 102%; in [17], 48.5%; in test [18] it was 96.4%.
Take `CN(C)CCNC(=O)n1cc(-c2ccncc2)c(-c2cc(O)cc(Cl)c2)n1`: the growth in test [1] is 108%; in [2], 102%; in test [3], 128%; in test [4], 98.2%; in [5], 93.5%; in test [6], 115%. Also, the growth in test [7] was 107%; in test [8], 81.4%; in test [9], 88.6%; in test [10], 102%; in test [11], 74.8%; in test [12], 6.11% (active). In addition, the growth in test [13] was 88.6%; in test [14] it was 84.4%; in test [15], 96.8%; in test [16], 117%; in [17], 82.5%; in [18], 40.6%.
On to `CC(C)[C@@]12C[C@@H](OC(=O)[C@H]3CO3)[C@@](C)(O1)[C@@H]1CC[C@@H](C)[C@H]1[C@@H]2OC(=O)/C=C/c1ccccc1`, for which the growth is 88.4% in [1]; 54.1% in test [2]; 85.4% in test [3]; 72% in [4]; 89.8% in test [5]; 72.2% in test [6]. The growth in test [7] is 61.5%; in test [8] it was 91.3%; in [9], 109%; in test [10], 102%; in test [11], 90.1%; in test [12], 87%. Further, the growth was 78.7% in test [13]; 59.6% in test [14]; 54.8% in test [15]; 85.2% in [16]; 91.1% in test [17]; 68.3% in test [18].
Turning to `Cc1cc(-c2ccc(N=Nc3c(S(=O)(=O)O)cc4cc(S(=O)(=O)O)cc(O)c4c3O)c(C)c2)ccc1N=Nc1c(S(=O)(=O)O)cc2cc(S(=O)(=O)O)cc(O)c2c1O`, the growth in test [1] is 101%; in test [2], 99.3%; in test [3], 80.7%; in test [4], 82.7%; in test [5] it was 130%; in test [6], 99.3%. The growth was 101% in [7]; 113% in [8]; 92% in test [9]; 112% in test [10]; 125% in test [11]; 100% in test [12]. The growth in test [13] was 107%; in [14], 80.1%; in [15] it was 104%; in [16], 94.1%; in test [17], 101%; in test [18], 102%.
In the case of `Cn1cnc([N+](=O)[O-])c1S(=O)(=O)Oc1ccccc1`, the growth was 101% in test [1]; 91.6% in test [2]; 109% in test [3]; 96.1% in test [4]; 105% in [5]; -75.7% (active) in test [6]. The growth in test [7] was 106%; in test [8] it was 95.2%; in test [9] it was -16.9% (active); in test [10], 70.4%; in [11] it was 31.8%; in [12], -60.9% (active). For the same compound, the growth was 99.4% in test [13]; 74.1% in test [14]; 101% in test [15]; 110% in test [16]; 93.8% in [17]; 90.9% in test [18].
